# RecA splice inh – Mtb RecA intein splicing inhibitors, primary screen, biochemical, fluorescence, HTS. inhibition, % (concentration not given with the values). cell-free RecA intein splicing. AID 2221, 2009. hit rate 0.75% among 290,000. Protein RecA (Mycobacterium tuberculosis (strain ATCC 25618 / H37Rv)), P9WHJ3; in the data active = inhibition above about 30%
# Rv3671c protease – Rv3671c serine protease inhibitors, primary screen, biochemical, fluorescence polarization, M. tuberculosis H37Rv. P9WHR9. AID 2606, 2010. hit rate 0.048% among 320,000. inhibition, % at 5.96 µM; in the data active = inhibition above about 38%;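 also: extracellular domain of Rv3671c used as enzyme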
# GDH-TPI counter-1 – GDH-TPI coupling enzyme inhibitors, primary screen, artefact control for M. tuberculosis FBA inhibitor project, biochemical, absorbance, full deck. GDH-TPI coupled enzyme counterscreen, NADH absorbance. inhibition, % at 4.8 µM. hit rate 1.2% among 360,000; in the data active = inhibition above about 30%
# FBA Mtb inh – Mtb FBA enzyme inhibitors, primary screen, biochemical, fluorescence, strain H37Rv. Fructose-bisphosphate aldolase (Mycobacterium tuberculosis (strain ATCC 25618 / H37Rv)), …. purified M. tuberculosis FBA, fluorescence read-out. inhibition, % at 1 µM. hit rate 2.3% among 360,000
# Mtb bLac sens – beta-lactam sensitization of Mtb H37Rv, H37Rv; M. tuberculosis H37Rv growth with meropenem, percent inhibition; inhibition, % at 25 µM; hit rate 0.27% among 330,000; call rule not given here;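 also: growth measured after seven days incubation then overnight dye step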
# UGM FP inh – M. tuberculosis UGM enzyme inhibitors, primary screen, biochemical, fluorescence polarization, single point. inhibition, % at 10 µM. UDP-galactopyranose mutase (Mycobacterium tuberculosis (strain ATCC 25618 / H37Rv)), …. purified UGM, fluorescence polarization probe displacement. AID 504406, 2011. hit rate 0.06% among 320,000; in the data active = inhibition above about 10%, passing the limit was not always enough
# Target sequence (P9WIQ1 whole entry, looked up): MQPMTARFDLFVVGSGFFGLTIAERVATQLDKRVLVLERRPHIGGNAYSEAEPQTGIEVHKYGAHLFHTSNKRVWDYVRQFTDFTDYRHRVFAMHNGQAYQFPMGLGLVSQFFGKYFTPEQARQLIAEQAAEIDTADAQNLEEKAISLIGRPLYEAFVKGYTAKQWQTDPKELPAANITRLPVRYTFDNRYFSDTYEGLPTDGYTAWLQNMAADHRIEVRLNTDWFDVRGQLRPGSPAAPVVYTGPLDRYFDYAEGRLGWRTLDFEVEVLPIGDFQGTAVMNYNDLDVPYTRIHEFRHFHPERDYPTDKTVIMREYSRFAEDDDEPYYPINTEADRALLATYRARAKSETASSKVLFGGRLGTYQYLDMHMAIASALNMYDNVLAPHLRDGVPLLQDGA
# Mtb FBA confirm – M. tuberculosis aldolase blockers, biochemical, fluorescence, strain H37Rv, confirmation | shares compounds with FBA Mtb inh | purified M. tuberculosis FBA, fluorescence read-out | inhibition, % at 1 µM | hit rate 78% among 5,600
# GDH-TPI counter-2 – GDH-TPI coupling enzyme inhibitors, artefact control for M. tuberculosis FBA inhibitor project, biochemical, fluorescence, high throughput. inhibition, % at 1 µM. shares compounds with FBA Mtb inh. GDH-TPI coupled enzyme counterscreen. hit rate 81% among 5,600; in the data active = inhibition above about 10%
# A number is an active result; . = inactive; / = no result shown; + = active, no number. Most compounds without a hit are left out; they make up all but 4% or so of the library. Rule as the data show it, unless noted: active = inhibition above about 27%; inactive = the rest.
SMILES,RecA splice inh,Rv3671c protease,GDH-TPI counter-1,FBA Mtb inh,Mtb bLac sens,UGM FP inh,Mtb FBA confirm,GDH-TPI counter-2
O=S(=O)(c1cnc[nH]1)N1CCN(C(c2ccc(F)cc2)c2ccc(F)cc2)CC1,.,.,.,.,.,.,/,/
COc1ccc(C(=O)NCCNc2nc3ccc(C)cc3cc2C#N)cc1OC,.,.,.,35,.,.,+,158
CN(C)c1ccc(-c2ccnc3c2CC(C)(C(=O)Nc2ccc(Cl)c(C(F)(F)F)c2)O3)cc1 (stereo not given),/,/,.,84,/,/,54,40
CCOc1ccc(NC(=O)CN(C)C(=O)c2ccccc2OCCOc2ccccc2)cc1OCC,/,.,.,.,.,.,/,/
CCCCn1nc2cc(C(=O)NC3CCCc4ccccc43)ccc2c1OCC (stereo not given),.,.,.,36,.,.,184,132
COc1ccc2c(c1)sc1nc(=O)ccn12,.,.,.,49,.,.,117,106
CC[C@]12c3[nH]c4cc(CCC(=O)N(C)C)ccc4c3CCN1C(=O)[C@@H](CC(=O)NCC13CC4CC(CC(C4)C1)C3)C[C@@H]2C(=O)N1CCN(C(=O)c2ccco2)CC1,/,/,.,.,/,/,/,/
COc1ccc2oc(C(=O)NC3CCCCC3)c(C)c2c1,.,.,.,28,.,.,41,27
COc1ccc2cc(C(=O)NCc3ccccc3)c(=O)oc2c1,.,.,.,33,.,.,65,50
O=C(Nc1nc2ccccc2[nH]1)c1ccccc1,.,.,.,.,.,.,/,/
c1ccc(-c2nc3ccccc3o2)nc1,.,.,.,29,.,.,.,.
Cc1nn(-c2ccccc2)c(C)c1NC(=O)COc1cc(F)ccc1[N+](=O)[O-],/,.,.,.,.,.,/,/
Cc1cc(NC(=O)c2cc(-c3ccc(C)c(C)c3)nc3ccccc23)no1,.,.,.,.,.,.,/,/
Cc1ccc(NC(=O)c2cc(F)c(F)cc2Cl)nc1,.,.,.,82,.,.,136,124
O=S(=O)(Nc1cc(S(=O)(=O)N2CCOCC2)ccc1NCC1CCCO1)c1ccc(F)cc1 (stereo not given),/,.,.,.,.,.,/,/
Cc1cc(C)c(C)c(S(=O)(=O)N2CCC(C(=O)NNC(=O)c3ccccc3O)CC2)c1C,.,.,.,39,.,/,133,113
COc1ccc(Nc2nc(N3CCN(S(C)(=O)=O)CC3)nc3ccccc23)c(OC)c1,/,.,.,.,.,.,/,/
CCCn1nc2cc(C(=O)NCc3ccc(C)cc3)ccc2c1OCC,.,.,.,52,.,.,86,63
Cc1ccsc1-c1nc(-c2ccccc2)c(-c2ccccc2)[nH]1,.,.,.,29,.,.,91,74
COc1cc(Cn2c3ccc(NC(=O)CCc4ccc(O)cc4)cc3c(=O)n2C)ccc1F,/,/,.,111,/,/,169,125
CN(Cc1cnccn1)C(=O)CC1C(=O)NCCN1Cc1cccc(Oc2ccccc2)c1 (stereo not given),.,.,.,28,.,.,85,77
COc1ccc(-c2nc3ccccc3nc2-c2ccc(OC)c(OC)c2)cc1OC,.,.,.,.,.,.,/,/
COc1cc(OC)cc(C(=O)N2CCN(c3ccc(N4CCOCC4)nn3)CC2)c1,.,.,.,28,.,.,.,.
Cc1cccc(NC(=O)CN(C)C(=O)Cc2ccc(-c3ccccc3)cc2)c1C,/,/,.,.,/,/,/,/
CCOC(=O)N1CCN(C(=O)c2cn(CCOC)c(=O)c3c2c2ccccc2n3C)CC1,.,.,.,43,/,.,+,+
SMILES,RecA splice inh,Rv3671c protease,GDH-TPI counter-1,FBA Mtb inh,Mtb bLac sens,UGM FP inh,Mtb FBA confirm,GDH-TPI counter-2
CCOC1=C2[C@H]([C@H]3C(=O)N(c4ccccc4)C(=O)[C@H]3C1)[C@@H](C(C)C)N(S(=O)(=O)c1ccc(C)cc1)[C@H]2c1ccccc1,/,/,/,.,/,/,/,/
Cc1nc(NS(=O)(=O)c2ccccc2)sc1C(=O)NNS(=O)(=O)c1ccccc1,.,.,.,.,.,.,/,/
CC(=O)OCCn1c(C)[n+](CCOC(C)=O)c2cc(Cl)c(Cl)cc21,.,.,.,.,.,.,/,/
C/C(=N\NC(=O)c1cc(-c2cccs2)nc2ccccc12)c1ccccn1,.,.,.,34,.,.,99,92
Cc1cccc(-c2cc3nc(C)cc(NCCCn4ccnc4)n3n2)c1,.,.,.,.,.,.,/,/
CCN(CC)c1ccc2c(C)c(CO)c(=O)oc2c1,.,.,.,49,.,.,+,+
CSc1ccc(CN2CCC(Oc3ccc(C(=O)N4CCCC4)cc3)CC2)cc1,.,.,.,.,.,.,/,/
COc1cccc(-c2coc3cc4oc(=O)c(CCC(=O)O)c(C)c4cc23)c1,.,.,.,.,.,.,/,/
CCn1c(-c2sc(-c3ccccc3)nc2C)n[nH]c1=S,.,.,.,.,.,.,/,/
Cc1ccc(C)c(N(CC(=O)NCCc2ccccc2)C(=O)CCC(=O)Nc2ccccn2)c1,.,.,.,.,.,.,/,/
C=CCN1C(c2ccccc2)=CS/C1=C(\C#N)c1nnc2n1CCCCC2,.,.,.,.,.,.,/,/
CCOC(=O)CN(c1ccccn1)S(=O)(=O)c1ccccc1,.,.,.,35,.,.,.,.
COc1cc2sc3cc(NCc4ccc5c(c4)OCO5)ccc3c(=O)c2cc1OC,/,.,.,.,.,.,/,/
COc1ccc2[nH]c(C(=O)NCCN3CCOCC3)cc2c1,.,.,.,77,.,.,43,35
NS(=O)(=O)c1ccc(NC(=S)NC(=O)c2ccc(Br)o2)cc1,.,.,.,.,.,.,/,/
Cn1c(-c2ccccc2O)cc2ccccc21,.,.,.,32,.,.,140,119
O=C1c2ccccc2NC(c2cccc(O)c2)N1c1ccccc1 (stereo not given),.,.,.,42,.,.,129,107
COC(=O)[C@H](Cc1ccccc1)NC(=O)Cn1cnc2c(NCc3ccccc3)ncnc21,/,/,.,.,/,/,/,/
O=C(COC(=O)c1cc2ccccc2oc1=O)Nc1cccc(Br)c1,/,.,.,.,.,.,/,/
Cc1cc(C(=O)NNC(=O)c2ccc(NC(=O)CC#N)cc2)c(C)o1,/,.,.,.,.,.,/,/
Cc1ccc(C(=O)NCCc2cccs2)cc1,.,.,.,.,.,.,/,/
O=S1(=O)CCN2C=C(Br)C=C(Br)C2=N1,.,.,.,29,.,.,133,105
CCCCn1c(=O)nc2n(-c3ccccc3)c3ccccc3cc-2c1=O,.,.,.,46,.,.,123,98

# Assay outcomes from PubChem.
